Choline anaer gr: blocks anaerobic gram-negative growth on choline | AID 1963822 | Gram-negative bacterium anaerobic choline minimal medium, absorbance growth; stronger effect = lower value | 0.2% of 55,000 active | calls only; call rule not given here
Active calls of the source: *; i = inactive; + = active, no number; ! = a repeat was not active. This is one part of a sample in which hits are shown more often than they occur.

SMILES	Choline anaer gr
CC1CCCN(c2ccc(NC(=O)C3CCC3)c(C(=O)O)c2)C1 (centres undefined)	i
CCCN1CCN(c2ccc(NC(=O)c3ccccc3Cl)c(C(=O)O)c2)CC1	i
O=C(CSc1ncnc2nc(N3CCSCC3)sc12)Nc1ccc2c(c1)OCO2	i
COC1C=CO[C@@]2(C)Oc3c(C)c(O)c4c(O)c(c5c(c4c3C2=O)NC2(CCN(CC(C)C)CC2)N=5)=NC(=O)C(C)=CC=CC(C)C(O)C(C)C(O)C(C)C(OC(C)=O)C1C (some centres undefined)	i
CCCS(=O)(=O)c1nc2ccc(NS(=O)(=O)c3ccccc3F)cc2s1	i
Cc1ccc(NC(=O)CCCC2=NS(=O)(=O)c3ccccc3N2)cc1F	+
COc1ccccc1CNC(=O)c1ccc(N2CCCC2)c(NC(=O)Nc2ccccc2Cl)c1	i
O=C(NCc1ccnc(N2CCSCC2)c1)Nc1ccc(F)cc1F	i
CC(C)OC(=O)CCCC=CCC1C(O)CC(O)C1CCC(O)CCc1ccccc1 (centres undefined)	i
Cc1ccc(NC(=O)CSc2cc(C)c3cc(S(=O)(=O)N4CCCCC4)ccc3n2)cc1Cl	i
Cc1noc2ncn(CC(=O)NCC3CCCO3)c(=O)c12 (centres undefined)	i
COc1cc2c(cc1OC)CN([C@H]1CS(=O)(=O)C[C@@H]1S(=O)(=O)c1ccc(Cl)cc1)CC2	i
CN1CCCN(c2ncnc3c2CCC3)CC1	i
CN1CCc2c(sc(NC(=O)CN3C(=O)c4ccccc4C3=O)c2-c2nc3ccccc3s2)C1	i
O=C(O)CCC/C=C\C[C@@H]1[C@@H](/C=C/[C@@H](O)COc2cccc(C(F)(F)F)c2)[C@H](O)C[C@@H]1O	+!
